Here are results for 15 compounds from PubChem BioAssay AID2783 (National Center for Advancing Translational Sciences (NCATS), 2010).

Results filed as inconclusive are left out. Calls of active or inactive are those of the source. The call rests on the fitted dose curve; in most records, active means well fitted inhibition curve with a large enough effect in the polarisation, with a control signal flat (not every such curve was filed as active); inconclusive means small, poorly fitted or top-dose-only effect, or effect the other way, or a change in a side signal; inactive means no such curve, though single readings can be large or run the other way; the % refers to the polarisation.
On the % scale 0 is the no-effect control and ±100 the full control effect.

For this experiment, the target named is Menin (Homo sapiens) (UniProt O00255). As to the kind of experiment: Confirmation of Inhibitors Targeting the Menin-MLL Interaction in MLL Related Leukemias: Competition With Fluorescein Labeled MLL-derived Peptide. The conditions noted are these: Fluorescence polarization, fluorescein-MLL peptide displacement from menin; series mostly up to 100 µM; activity change, negative = inhibition: at the top concentration.
Chain of Menin (Homo sapiens) (O00255 whole entry, looked up): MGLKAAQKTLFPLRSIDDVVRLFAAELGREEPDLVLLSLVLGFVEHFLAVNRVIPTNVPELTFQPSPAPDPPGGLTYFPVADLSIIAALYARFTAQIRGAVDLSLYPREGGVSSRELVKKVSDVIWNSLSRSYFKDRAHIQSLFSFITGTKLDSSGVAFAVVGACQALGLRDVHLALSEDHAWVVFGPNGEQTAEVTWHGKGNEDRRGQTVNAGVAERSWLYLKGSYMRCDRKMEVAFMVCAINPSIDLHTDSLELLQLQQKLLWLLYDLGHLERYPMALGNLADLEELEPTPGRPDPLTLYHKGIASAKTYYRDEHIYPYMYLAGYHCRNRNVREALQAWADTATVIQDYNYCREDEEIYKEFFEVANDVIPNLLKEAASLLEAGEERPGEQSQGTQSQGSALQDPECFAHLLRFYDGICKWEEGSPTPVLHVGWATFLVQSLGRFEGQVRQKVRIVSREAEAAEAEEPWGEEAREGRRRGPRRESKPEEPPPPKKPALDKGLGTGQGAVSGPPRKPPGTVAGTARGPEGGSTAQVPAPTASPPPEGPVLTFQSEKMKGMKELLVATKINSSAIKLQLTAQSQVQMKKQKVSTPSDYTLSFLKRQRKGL
Regarding `COc1cc(/C=N/n2cnnc2)ccc1OC(=O)N(C)C`, the “activity change, negative = inhibition” value is -5.61% [at 288 µM] (inactive).
As for `C[N+](C)(C)CC#CCN1CCCC1=O`, the “activity change, negative = inhibition” value is -1.22% [at 288 µM] (inactive).
The figure for `OC12C3C4CC5C6C4C1C6C(C53)N2CCc1cccc(F)c1` (stereo not given) is -3.88% (inactive); for `CCCCCn1c(=O)c(C(=O)Nc2nc(CC(=O)OCC)cs2)c(O)c2ccccc21` it is -14.2% (inactive).
On to `COc1ccc(C(O)P(=O)(Oc2ccccc2)Oc2ccccc2)cc1` (stereo not given), for which the “activity change, negative = inhibition” value is -6.17% [at 288 µM] (inactive).
Then `CC[C@]12C=CCN3CC[C@@]4(c5ccc(OC)cc5N(C)[C@H]4[C@@](O)(C(=O)OC)[C@@H]1OC(C)=O)C32` (stereo not given in full), with -14.9% (inactive).
Consider `C[C@@H]1CC[C@@]2(NC1)O[C@H]1C[C@H]3[C@@H]4CC=C5C[C@@H](O)CC[C@]5(C)[C@H]4CC[C@]3(C)[C@H]1[C@@H]2C`, for which the “activity change, negative = inhibition” value was -4.43% (inactive).
Then `O=C(Nc1ccc2ccccc2c1)c1nn(C23CC4CC(CC(C4)C2)C3)cc1Br`, with -12.5% (inactive); and `Cc1cc(C(=O)NP(=O)(N2CCOCC2)N2CCOCC2)c(C)n1C1CC1`, with -16% (inactive).
The figure for `CCOC(=O)Cc1csc(NC(=O)c2c(O)c3ccccc3n(CCC(C)C)c2=O)n1` is -5.01% (inactive).
Then `CCOP(=O)(OCC)C(NC(=O)c1ccccc1C)C(Cl)(Cl)Cl` (stereo not given), with 3.33% [at 288 µM] (inactive); and `O=C(O)CN1C(=O)CN=C(c2ccccn2)c2cc(Cl)ccc21`, with 0.244% [at 288 µM] (inactive).
For the compound `CCCCn1c(=O)c(C(=O)Nc2ccsc2C(=O)OC)c(O)c2ccccc21`, the “activity change, negative = inhibition” value is 5.42% (inactive).
The figure for `O=c1oc2ccccc2c(O)c1C(c1ccccn1)c1c(O)c2ccccc2oc1=O` is -5.18% (inactive); for `O=C1NC(=O)C(=Cc2ccc3ccccc3c2)C(=O)N1` it is -8.04% [at 288 µM] (inactive).
